The panel holds about 83,000 compounds, 20% with a hit somewhere; the sample as a whole holds those more often.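 Each cell line was grown in a 96-well plate and treated with one concentration of compound for 48 hours. Values below 10 were considered active.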 The source made the active and inactive calls.
Columns and labels:
Experiment in all cases: NCI-60 one-dose screen, 48 h (100 = growth as untreated, 0 = no growth, -100 = all killed)
Details in all cases: 10 µM unless noted
HCT-15 colon = tested on: HCT-15 colon
HT29 colon = tested on: HT29 colon
SNB-75 CNS = tested on: SNB-75 CNS
SNB-19 CNS = tested on: SNB-19 CNS
U251 CNS = tested on: U251 CNS
PC-3 prostate = tested on: PC-3 prostate
SK-MEL-5 melanoma = tested on: SK-MEL-5 melanoma
UACC-62 melanoma = tested on: UACC-62 melanoma
LOX IMVI melanoma = tested on: LOX IMVI melanoma
SK-MEL-28 melanoma = tested on: SK-MEL-28 melanoma

Measured: growth

COc1cc(O)c2c(c1)/C=C/C[C@H](O)[C@H](O)C(=O)/C=C\C[C@H](C)OC2=O
inactive: SNB-19 CNS 52.3% | U251 CNS 34.6% | PC-3 prostate 42.6%
active: HCT-15 colon -47.5% | HT29 colon 1.76% | SNB-75 CNS -2.99% | SK-MEL-5 melanoma -57.9% | UACC-62 melanoma -16.3% | LOX IMVI melanoma -42.7% | SK-MEL-28 melanoma -3.57%

C#C[C@]1(O)CC[C@H]2[C@@H]3CC=C4c5sc(C6CC6)nc5CC[C@]4(C)[C@H]3CC[C@@]21C
inactive: HCT-15 colon 50.4% | HT29 colon 70.2% | SNB-75 CNS 94.8% | SNB-19 CNS 90% | U251 CNS 66.3% | PC-3 prostate 67.2% | SK-MEL-5 melanoma 93.5% | UACC-62 melanoma 67.7% | LOX IMVI melanoma 62.6% | SK-MEL-28 melanoma 69.3%

N#Cc1c(NC(=O)c2ccc(F)c(Cl)c2)sc2c1CCC(=O)C2
active: HCT-15 colon -38.6% | HT29 colon 8.89% | SNB-75 CNS -0.913% | PC-3 prostate -19.8% | SK-MEL-5 melanoma -75.6% | UACC-62 melanoma -69.7% | LOX IMVI melanoma -16.1% | SK-MEL-28 melanoma -66.9%
inactive: SNB-19 CNS 15.1% | U251 CNS 11.6%

CC(=O)NC(C)(C)C(=O)N1CCC[C@H]1C(=O)NC(C)(C)C(=O)N[C@@H](C)C(=O)NC(C)(C)C(=O)N[C@@H](C)C(=O)N[C@@H](CCC(N)=O)C(=O)NC(C)(C)C(=O)N[C@H](C(=O)NC(C)(C)C(=O)NCC(=O)N[C@@H](CC(C)C)C(=O)NC(C)(C)C(=O)N1CCC[C@H]1C(=O)N[C@H](C(=O)NC(C)(C)C(=O)NC(C)(C)C(=O)N[C@@H](CCC(N)=O)C(=O)N[C@@H](CCC(N)=O)C(=O)N[C@H](CO)Cc1ccccc1)C(C)C)C(C)C
inactive: HCT-15 colon 101% [4.25 µM] | HT29 colon 71% [4.25 µM] | SNB-75 CNS 33.4% [4.25 µM] | SNB-19 CNS 52.5% [4.25 µM] | U251 CNS 62.3% [4.25 µM] | PC-3 prostate 28.3% [4.25 µM] | SK-MEL-5 melanoma 38.2% [4.25 µM] | UACC-62 melanoma 95.8% [4.25 µM] | LOX IMVI melanoma 84.3% [4.25 µM] | SK-MEL-28 melanoma 65.3% [4.25 µM]

CCOC(=O)/C(F)=C/C1CC1C1CCCCC1 (stereo not given)
inactive: HCT-15 colon 102% | HT29 colon 111% | SNB-75 CNS 95.2% | SNB-19 CNS 98.5% | U251 CNS 105% | PC-3 prostate 102% | SK-MEL-5 melanoma 99.8% | UACC-62 melanoma 95.5% | LOX IMVI melanoma 98% | SK-MEL-28 melanoma 100%

COC(=O)c1c(C(=O)OC)c2n(CC(=O)Nc3cccc4cccnc34)c3ccccc3n2c1C(=O)c1ccc(C)cc1
inactive: HCT-15 colon 97.6% | HT29 colon 102% | SNB-75 CNS 101% | SNB-19 CNS 91.1% | U251 CNS 97.7% | PC-3 prostate 82.5% | SK-MEL-5 melanoma 96.4% | UACC-62 melanoma 84.6% | LOX IMVI melanoma 98.9% | SK-MEL-28 melanoma 110%

NS(=O)(=O)c1ccc(Nc2nc(N/N=C/c3ccc([N+](=O)[O-])cc3)nc(Nc3ccccc3)n2)cc1
inactive: HCT-15 colon 86.5% | HT29 colon 24.6% | SNB-75 CNS 45.4% | SNB-19 CNS 20.4% | U251 CNS 18.2% | PC-3 prostate 50.2% | SK-MEL-5 melanoma 32.3% | UACC-62 melanoma 45.1% | SK-MEL-28 melanoma 35.2%
active: LOX IMVI melanoma -20.6%

C/C(=N/Nc1nc(N/N=C(/C)c2ccc([N+](=O)[O-])cc2)nc(N2CCOCC2)n1)c1ccc([N+](=O)[O-])cc1
inactive: HCT-15 colon 66.1% | HT29 colon 80.6% | SNB-75 CNS 80.6% | SNB-19 CNS 63.1% | U251 CNS 92.6% | PC-3 prostate 76.6% | SK-MEL-5 melanoma 67.1% | UACC-62 melanoma 85.3% | LOX IMVI melanoma 38.9% | SK-MEL-28 melanoma 83.8%

COc1ccc(Cn2cc3c(c2-c2ccccc2)CCCc2cnoc2-3)cc1
inactive: HCT-15 colon 32.5% | HT29 colon 20.4% | SNB-75 CNS 51.2% | SNB-19 CNS 61% | U251 CNS 57.7% | PC-3 prostate 60% | SK-MEL-5 melanoma 50.1% | UACC-62 melanoma 42.7% | LOX IMVI melanoma 53.5% | SK-MEL-28 melanoma 62%

COc1ccc2c(C3=C(c4c[nH]c5ccccc45)C(=O)N(O)C3=O)coc2c1
inactive: HCT-15 colon 92.2% | HT29 colon 95.4% | SNB-75 CNS 105% | SNB-19 CNS 95.1% | U251 CNS 98% | PC-3 prostate 81.2% | SK-MEL-5 melanoma 94.5% | UACC-62 melanoma 80.4% | LOX IMVI melanoma 52.2% | SK-MEL-28 melanoma 110%

CC(=O)Nc1cccc(-n2cnc3cc(-c4ccc(O)cc4)ccc32)c1
active: SNB-75 CNS -31.7%
inactive: HCT-15 colon 24.8% | HT29 colon 28.2% | SNB-19 CNS 33.4% | U251 CNS 23.1% | PC-3 prostate 35.7% | SK-MEL-5 melanoma 28.3% | UACC-62 melanoma 36.5% | LOX IMVI melanoma 36.6% | SK-MEL-28 melanoma 78%

COc1ccc(-c2cc(-c3ccc(Cl)cc3)nc3nc(N)nn23)cc1
inactive: HCT-15 colon 90.2% | HT29 colon 99.5% | SNB-75 CNS 104% | SNB-19 CNS 91.5% | U251 CNS 91% | PC-3 prostate 106% | SK-MEL-5 melanoma 93.6% | UACC-62 melanoma 92.8% | LOX IMVI melanoma 105% | SK-MEL-28 melanoma 116%

O=C(/C=C/Nc1ccc(S(=O)(=O)O)cc1)c1ccc(F)cc1
inactive: HCT-15 colon 96.4% | HT29 colon 103% | SNB-75 CNS 92.4% | SNB-19 CNS 93.4% | U251 CNS 98% | PC-3 prostate 96.1% | SK-MEL-5 melanoma 99.2% | UACC-62 melanoma 93.5% | LOX IMVI melanoma 95.9% | SK-MEL-28 melanoma 101%

CNC(=O)c1cc(Oc2ccc3nc(NC(=O)c4ccc(CN5CCN(C)CC5)c(C(F)(F)F)c4)sc3c2)ccn1
active: HCT-15 colon 8.89% | LOX IMVI melanoma -28.2% | SK-MEL-28 melanoma -38.1%
inactive: HT29 colon 16.1% | SNB-75 CNS 55.1% | SNB-19 CNS 75.9% | U251 CNS 57.1% | PC-3 prostate 47.3% | SK-MEL-5 melanoma 31.4% | UACC-62 melanoma 56.3%

COc1ccc(/C=N/Nc2nc(N/N=C/c3ccc(OC)cc3O)nc(N3CCOCC3)n2)c(O)c1
inactive: HT29 colon 56.4% | SNB-75 CNS 74.4% | SNB-19 CNS 69.4% | U251 CNS 45.6% | PC-3 prostate 35.8% | SK-MEL-5 melanoma 40.6% | UACC-62 melanoma 69.3% | LOX IMVI melanoma 45.4% | SK-MEL-28 melanoma 37.4%
active: HCT-15 colon 3.39%

N#C/C(=C\c1ccc(-c2ccc(F)cc2)o1)C(=O)Nc1ncc(Cc2ccc(Cl)cc2Cl)s1
inactive: SNB-75 CNS 58.3% | U251 CNS 21.9% | SK-MEL-5 melanoma 27.4% | UACC-62 melanoma 15.9% | SK-MEL-28 melanoma 39.5%
active: HCT-15 colon -31.7% | HT29 colon 6.93% | SNB-19 CNS -12.9% | PC-3 prostate 1.25%

NCCN1CCN(c2nc(-c3ccccc3)nc3nc(-c4ccccc4)oc23)CC1
active: HCT-15 colon -66.8% | HT29 colon -52.8% | SNB-75 CNS -77.1% | SNB-19 CNS -19.7% | U251 CNS -51.4% | SK-MEL-28 melanoma -85.4%
inactive: PC-3 prostate 15% | SK-MEL-5 melanoma 78.7% | UACC-62 melanoma 101%

O=S(=O)(Nc1ccc(C2CC2)cc1)c1ccc(-c2cnc(C3CC3)o2)cc1
inactive: HCT-15 colon 39.9% | HT29 colon 38.4% | SNB-75 CNS 53.8% | SNB-19 CNS 73.7% | U251 CNS 68.7% | PC-3 prostate 63.1% | SK-MEL-5 melanoma 74.7% | UACC-62 melanoma 48.5% | SK-MEL-28 melanoma 73.2%

O=C1CSC(=O)N1Cc1cc2ccccc2nc1Cl
inactive: HCT-15 colon 101% | HT29 colon 107% | SNB-75 CNS 84.7% | SNB-19 CNS 99.8% | U251 CNS 97.6% | PC-3 prostate 96.8% | SK-MEL-5 melanoma 99.7% | UACC-62 melanoma 93.9% | LOX IMVI melanoma 97.4% | SK-MEL-28 melanoma 109%

O=C1Nc2cc(OC(F)(F)F)ccc2Oc2ccc(-c3ccnc(N4CC[C@H](O)C4)c3)cc21
inactive: SNB-19 CNS 35.9% | PC-3 prostate 15% | UACC-62 melanoma 28.8% | SK-MEL-28 melanoma 24.6%
active: HCT-15 colon -30.6% | HT29 colon -58.7% | SNB-75 CNS -6% | U251 CNS 4.76% | SK-MEL-5 melanoma -58.4% | LOX IMVI melanoma 3.23%

Oc1ccc(CSc2nnc(-c3ccc(Oc4ccccc4)cc3)o2)c2cccnc12
inactive: HT29 colon 94.4% | SNB-19 CNS 17.3% | PC-3 prostate 20.4% | SK-MEL-5 melanoma 16.6% | UACC-62 melanoma 22.6% | LOX IMVI melanoma 19.8% | SK-MEL-28 melanoma 52.2%
active: HCT-15 colon 9.07% | SNB-75 CNS -25.3% | U251 CNS -4.12%

CCNC(=O)Oc1ccc(/C(=C(/C)c2ccc(Cl)cc2)c2ccc(OCCN(C)C)cc2)cc1
inactive: HCT-15 colon 47% | HT29 colon 15.2% | SNB-75 CNS 75.4% | SNB-19 CNS 81.1% | U251 CNS 58.8% | PC-3 prostate 62.8% | SK-MEL-5 melanoma 70.7% | UACC-62 melanoma 86.4% | SK-MEL-28 melanoma 93.4%

CCNCc1c(-c2cccc(OC(F)(F)F)c2)[nH]c2ccc(N3CCCC3)cc2c1=O
inactive: SNB-19 CNS 19.8% | U251 CNS 20% | PC-3 prostate 14.6% | SK-MEL-5 melanoma 15.5% | UACC-62 melanoma 30.3% | SK-MEL-28 melanoma 48%
active: HCT-15 colon 9.2% | HT29 colon 7.01% | SNB-75 CNS -5.02%

CCCCCCNC(=O)Oc1ccc(/C(=C(/C)c2ccc(OC)cc2)c2ccc(OCCN3CCCC3)cc2)cc1
inactive: HCT-15 colon 17.3% | HT29 colon 13.9% | SNB-75 CNS 85.5% | SNB-19 CNS 72.2% | U251 CNS 58.6% | PC-3 prostate 67.7% | SK-MEL-5 melanoma 53.7% | UACC-62 melanoma 74.2% | SK-MEL-28 melanoma 60.3%
active: LOX IMVI melanoma -39.1%

COCCOc1ccc(-c2csc(NC(C)=O)n2)cc1NS(=O)(=O)c1cccc2c(N(C)C)cccc12
inactive: HCT-15 colon 94.5% | HT29 colon 89.3% | SNB-75 CNS 94.2% | SNB-19 CNS 71% | U251 CNS 99.5% | PC-3 prostate 68.5% | SK-MEL-5 melanoma 78.8% | UACC-62 melanoma 60.8% | LOX IMVI melanoma 98.4% | SK-MEL-28 melanoma 83.1%

— PubChem BioAssay (NCI)
